Source: PubChem BioAssay (NCI)
About 79,000 compounds went through this panel and 15% of them were active in at least one assay; those are over-represented in the sample as a whole. Calls of active or inactive are those of the source. Cut-off read from the data, not from the text of the source: active = growth inhibition above about 70%; inactive = the rest.

Experiment: NCI Yeast Anticancer Drug Screen. Data for the rad50 strain (AID 155);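 note: 0% = growth of vehicle-only cultures of the same strain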
Conditions: S. cerevisiae rad50 strain growth inhibition; at 5.0 µM (retest, dose inferred, filed as 0.5); hits give high values
Outline: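 A DNA repair-deficient yeast mutant serves as the test organism; compound-induced growth inhibition is calculated against vehicle-treated cells.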
In the case of `O=[N+]([O-])c1cc(F)c(Sc2cc(Br)c([N+](=O)[O-])cc2F)cc1Br`, the growth inhibition is reported as 1% (inactive). In the case of `C=CS(=O)(=O)c1ccc(C)cc1`, the growth inhibition is reported as 0% (inactive). With `NC(CSSCC(N)C(=O)Nc1ccc2ccccc2c1)C(=O)Nc1ccc2ccccc2c1` (stereo not given) the growth inhibition was 42% (inactive). In the case of `COc1ccc(C2=CCC3C4CC=C5CC(O)CCC5(C)C4CCC23C)s1` (stereo not given), the growth inhibition is reported as 0% (inactive). In the case of `O=C(O)COc1ccccc1C(=O)O`, the growth inhibition is reported as 0% (inactive). With `O=[N+]([O-])c1ccc(NNS(=O)(=O)c2ccccc2)c([N+](=O)[O-])c1` the growth inhibition was 3% (inactive). With `CCOc1nc(N)nc(C)c1N=Nc1ccc(Cl)cc1` the growth inhibition was 16% (inactive). In the case of `Nc1ccc2c(c1)CCc1ccccc1-2`, the growth inhibition is reported as 1% (inactive). In the case of `O=c1c2cc3c(cc2c2cccc4c2n1CCC4)OCO3`, the growth inhibition is reported as -1% (inactive). For `O=C(COc1ccc(Br)cc1Br)N1N=C(c2ccc([N+](=O)[O-])o2)CC1(O)c1ccccc1` (stereo not given), the growth inhibition was 23% (inactive). For `Nc1cc(Br)cc2c1[nH]c1ccc(Br)cc12`, the growth inhibition was 46% (inactive). In the case of `Clc1ccccc1CCc1cc(-c2ccccc2)n[nH]1`, the growth inhibition is reported as -14% (inactive). For `O=C(CSc1nnc(-c2ccc(N=Cc3ccc(Cl)cc3)cc2)o1)Nc1ccccc1Cl`, the growth inhibition was 22% (inactive). In the case of `COC(=O)CCCCC(=O)N(C(C)C)C(C)C`, the growth inhibition is reported as 4% (inactive). In the case of `CCc1ccccc1NC(=O)C(=O)CC(=O)c1ccc(Cl)s1`, the growth inhibition is reported as 1% (inactive). With `CCNC(=S)N/N=C/c1ccccn1` the growth inhibition was -15% (inactive). In the case of `[N-]=[N+]=Nc1c(C=O)c(=O)n(-c2ccccc2)c2ccccc12`, the growth inhibition is reported as 8% (inactive). With `COc1cc2c(c(O)c1C)C(=O)C(Cl)=CC2=O` the growth inhibition was 99% (active). With `O=c1[nH]c(=O)c2cc([N+](=O)[O-])cc([N+](=O)[O-])c2[nH]1` the growth inhibition was 9% (inactive). For `CCOC(=O)NC(=S)Nc1ccsc1`, the growth inhibition was 0% (inactive). For `O=C(/C(O)=C(\O)C(=O)N(C1CCCCC1)C1CCCCC1)N(C1CCCCC1)C1CCCCC1`, the growth inhibition was 25% (inactive). With `Nc1nccc2c1ncn2C1C=C(CO)C(O)C1O` (stereo not given) the growth inhibition was 15% (inactive). With `NC(=Nc1ccccc1)c1ccc2c(c1)c1c(n2Cc2ccccc2)CCCC1` the growth inhibition was -9% (inactive). With `CC/C(=C(/CC)c1ccc(O)cc1)c1ccc([O-])cc1.CC/C(=C(/CC)c1ccc(O)cc1)c1ccc([O-])cc1.O=C([CH-]C(=O)c1ccccc1)c1ccccc1.O=C([CH-]C(=O)c1ccccc1)c1ccccc1.[Ti+4]` the growth inhibition was 64% (inactive). For `CC(=O)c1c(O)c2ccc(Cl)cc2[nH]c1=O`, the growth inhibition was 73% (active). With `CCOC(=O)c1cnccc1CC1(C#N)c2ccccc2C=CN1C(=O)c1ccccc1` (stereo not given) the growth inhibition was 5% (inactive). For `O=c1cc(-c2ccccc2)oc(-c2ccccc2)c1`, the growth inhibition was -152% (inactive). In the case of `CCCCCC/C=C\C=O`, the growth inhibition is reported as -1% (inactive). In the case of `O=C1NC(=O)C(c2ccccc2)(c2ccccc2)C2CC3c4[nH]c5ccccc5c4CCN3CC12` (stereo not given), the growth inhibition is reported as 5% (inactive). In the case of `Nc1ccc(-c2ccc(N)cc2S(=O)(=O)O)c(S(=O)(=O)O)c1`, the growth inhibition is reported as 2% (inactive). For `Oc1ccc2ccccc2c1/C=N\Sc1ccccc1`, the growth inhibition was 11% (inactive). In the case of `CCCC(C)c1ccc(O)cc1` (stereo not given), the growth inhibition is reported as 6% (inactive). With `CCOC(=O)/C(=C\c1ccc(Cl)cc1)C(C)=O` the growth inhibition was 31% (inactive). With `O=C(O)C(SC1=NNC2(C(=O)N1)c1ccccc1-c1ccccc12)SC1=NNC2(C(=O)N1)c1ccccc1-c1ccccc12` the growth inhibition was 4% (inactive). In the case of `Cc1sc(Cc2ccccc2)nc1-c1ccc(N=Cc2ccc(N(CCOS(C)(=O)=O)CCOS(C)(=O)=O)cc2)cc1`, the growth inhibition is reported as 53% (inactive). With `CCCCc1ccc(Nc2nc(N)c3[nH]cnc3n2)cc1` the growth inhibition was 19% (inactive). For `O=C(c1c(F)c(F)c(F)c(F)c1F)n1c(=S)n(C(=O)c2c(F)c(F)c(F)c(F)c2F)c2ccccc21`, the growth inhibition was 11% (inactive). For `Cc1ccnc2sc3ccccc3c(=O)c12`, the growth inhibition was 15% (inactive). With `O=[N+]([O-])c1ccc2c(c1)CCc1ccccc1-2` the growth inhibition was 10% (inactive). In the case of `NNc1ccc(Br)cc1`, the growth inhibition is reported as 83% (active).

Same assay, conditions: S. cerevisiae rad50 strain growth inhibition; at 50.0 µM (retest, dose inferred, filed as 5.0); hits give high values
In the case of `O=[N+]([O-])c1cc(F)c(Sc2cc(Br)c([N+](=O)[O-])cc2F)cc1Br`, the growth inhibition is reported as -16% (inactive). For `C=CS(=O)(=O)c1ccc(C)cc1`, the growth inhibition was 49% (inactive). For `NC(CSSCC(N)C(=O)Nc1ccc2ccccc2c1)C(=O)Nc1ccc2ccccc2c1` (stereo not given), the growth inhibition was 98% (active). In the case of `COc1ccc(C2=CCC3C4CC=C5CC(O)CCC5(C)C4CCC23C)s1` (stereo not given), the growth inhibition is reported as 13% (inactive). With `O=C(O)COc1ccccc1C(=O)O` the growth inhibition was -3% (inactive). With `O=[N+]([O-])c1ccc(NNS(=O)(=O)c2ccccc2)c([N+](=O)[O-])c1` the growth inhibition was -7% (inactive). For `CCOc1nc(N)nc(C)c1N=Nc1ccc(Cl)cc1`, the growth inhibition was 76% (active). With `Nc1ccc2c(c1)CCc1ccccc1-2` the growth inhibition was 40% (inactive). In the case of `O=c1c2cc3c(cc2c2cccc4c2n1CCC4)OCO3`, the growth inhibition is reported as 44% (inactive). In the case of `O=C(COc1ccc(Br)cc1Br)N1N=C(c2ccc([N+](=O)[O-])o2)CC1(O)c1ccccc1` (stereo not given), the growth inhibition is reported as 23% (inactive). With `Nc1cc(Br)cc2c1[nH]c1ccc(Br)cc12` the growth inhibition was 98% (active). In the case of `Clc1ccccc1CCc1cc(-c2ccccc2)n[nH]1`, the growth inhibition is reported as 97% (active). In the case of `O=C(CSc1nnc(-c2ccc(N=Cc3ccc(Cl)cc3)cc2)o1)Nc1ccccc1Cl`, the growth inhibition is reported as 57% (inactive). In the case of `COC(=O)CCCCC(=O)N(C(C)C)C(C)C`, the growth inhibition is reported as -10% (inactive). For `CCc1ccccc1NC(=O)C(=O)CC(=O)c1ccc(Cl)s1`, the growth inhibition was 1% (inactive). For `CCNC(=S)N/N=C/c1ccccn1`, the growth inhibition was 95% (active). In the case of `[N-]=[N+]=Nc1c(C=O)c(=O)n(-c2ccccc2)c2ccccc12`, the growth inhibition is reported as 57% (inactive). In the case of `COc1cc2c(c(O)c1C)C(=O)C(Cl)=CC2=O`, the growth inhibition is reported as 99% (active). For `O=c1[nH]c(=O)c2cc([N+](=O)[O-])cc([N+](=O)[O-])c2[nH]1`, the growth inhibition was 75% (active). For `CCOC(=O)NC(=S)Nc1ccsc1`, the growth inhibition was -7% (inactive). With `O=C(/C(O)=C(\O)C(=O)N(C1CCCCC1)C1CCCCC1)N(C1CCCCC1)C1CCCCC1` the growth inhibition was 93% (active). With `Nc1nccc2c1ncn2C1C=C(CO)C(O)C1O` (stereo not given) the growth inhibition was 67% (inactive). For `NC(=Nc1ccccc1)c1ccc2c(c1)c1c(n2Cc2ccccc2)CCCC1`, the growth inhibition was 99% (active). In the case of `CC/C(=C(/CC)c1ccc(O)cc1)c1ccc([O-])cc1.CC/C(=C(/CC)c1ccc(O)cc1)c1ccc([O-])cc1.O=C([CH-]C(=O)c1ccccc1)c1ccccc1.O=C([CH-]C(=O)c1ccccc1)c1ccccc1.[Ti+4]`, the growth inhibition is reported as 95% (active). For `CC(=O)c1c(O)c2ccc(Cl)cc2[nH]c1=O`, the growth inhibition was 90% (active). For `CCOC(=O)c1cnccc1CC1(C#N)c2ccccc2C=CN1C(=O)c1ccccc1` (stereo not given), the growth inhibition was 67% (inactive). For `O=c1cc(-c2ccccc2)oc(-c2ccccc2)c1`, the growth inhibition was -105% (inactive). For `CCCCCC/C=C\C=O`, the growth inhibition was 4% (inactive). With `O=C1NC(=O)C(c2ccccc2)(c2ccccc2)C2CC3c4[nH]c5ccccc5c4CCN3CC12` (stereo not given) the growth inhibition was 61% (inactive). For `Nc1ccc(-c2ccc(N)cc2S(=O)(=O)O)c(S(=O)(=O)O)c1`, the growth inhibition was 0% (inactive). In the case of `Oc1ccc2ccccc2c1/C=N\Sc1ccccc1`, the growth inhibition is reported as 99% (active). In the case of `CCCC(C)c1ccc(O)cc1` (stereo not given), the growth inhibition is reported as 13% (inactive). With `CCOC(=O)/C(=C\c1ccc(Cl)cc1)C(C)=O` the growth inhibition was 98% (active). With `O=C(O)C(SC1=NNC2(C(=O)N1)c1ccccc1-c1ccccc12)SC1=NNC2(C(=O)N1)c1ccccc1-c1ccccc12` the growth inhibition was 96% (active). In the case of `Cc1sc(Cc2ccccc2)nc1-c1ccc(N=Cc2ccc(N(CCOS(C)(=O)=O)CCOS(C)(=O)=O)cc2)cc1`, the growth inhibition is reported as 95% (active). With `CCCCc1ccc(Nc2nc(N)c3[nH]cnc3n2)cc1` the growth inhibition was 35% (inactive). With `O=C(c1c(F)c(F)c(F)c(F)c1F)n1c(=S)n(C(=O)c2c(F)c(F)c(F)c(F)c2F)c2ccccc21` the growth inhibition was 96% (active). In the case of `Cc1ccnc2sc3ccccc3c(=O)c12`, the growth inhibition is reported as 96% (active). In the case of `O=[N+]([O-])c1ccc2c(c1)CCc1ccccc1-2`, the growth inhibition is reported as 77% (active). With `NNc1ccc(Br)cc1` the growth inhibition was 98% (active).
